SNCA viab count – reduces viability of HEK-293 SNCA reporter cells; Potency, µM (titrated, usually from 57.1 µM), without a hit: top-dose activity change, negative = cytotoxicity, hits mostly cytotoxic; HEK-293-SNCA-luc viability, GF-AFC fluorescence, 24 h; 150,000 tested, 0.12% active; AID 1671193;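 also: potency is read from the fitted curve at half-maximal effect; 0% = DMSO-treated cells and -100% = medium-only wells without cells; nearly all actives have a fitted effect of over 30% in size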
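Cytotoxicity counterscreen: after 24 h compound treatment of genome-edited SNCA-luciferase HEK-293 cells, live-cell protease substrate GF-AFC read by fluorescence after 30 min; activity scaled between DMSO (0%) and medium-only (-100%), curves Hill-fitted.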
IP6K1 inh – inhibitors of human IP6K1; Q92551; activity change, % (series mostly up to about 58 µM); IP6K1 kinase, ADP-Glo luminescence, 2 h; stronger effect = lower value; 140,000 tested, 0.81% active; in the data active = activity change below about -25%; also: % is scaled to controls: 0 for no effect and ±100 for the full control effect
Target sequence (Q92551 whole entry, looked up): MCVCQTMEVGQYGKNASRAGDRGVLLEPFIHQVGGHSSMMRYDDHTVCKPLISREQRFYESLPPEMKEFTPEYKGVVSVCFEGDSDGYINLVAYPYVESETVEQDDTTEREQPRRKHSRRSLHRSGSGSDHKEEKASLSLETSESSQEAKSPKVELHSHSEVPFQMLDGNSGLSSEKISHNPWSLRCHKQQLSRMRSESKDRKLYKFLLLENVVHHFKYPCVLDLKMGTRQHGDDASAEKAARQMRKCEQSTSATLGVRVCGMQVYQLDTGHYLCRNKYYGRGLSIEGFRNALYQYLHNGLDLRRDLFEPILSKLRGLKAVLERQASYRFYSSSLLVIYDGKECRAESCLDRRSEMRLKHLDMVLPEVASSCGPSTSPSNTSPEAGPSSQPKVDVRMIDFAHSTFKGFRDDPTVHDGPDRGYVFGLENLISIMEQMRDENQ
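ADP-Glo luminescence measures ADP made by human IP6K1 during a 2 h RT reaction with ATP/IP6 (mix at 1.3 mM/130 uM); top library doses 57.5 and 19.1 uM final.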
KDM5B inhibitor – blocks human KDM5B histone demethylase activity; 220,000 tested, 2.6% active; Potency, µM (series often up to 57.7 µM), usual class: inhibitors; Q9UGL1; AID 1347165; KDM5B demethylase, FDH-coupled NADH fluorescence (FDH is formaldehyde dehydrogenase); also: potency is read from the fitted curve at half-maximal effect; 0% is about no effect; nearly all actives have a fitted effect of over 70% in size
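Here, H3K4me3 peptide (12.5 µM in substrate mix) is demethylated by KDM5BΔAP, 200 nM final, after 10 min compound exposure. Formaldehyde product is coupled through FDH (0.25 U/mL in mix) to NADH fluorescence; 30-min ΔRFU feeds dose-response curves.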
SNCA expr inhib – reduces expression of the alpha-synuclein gene; HEK-293 SNCA-luciferase knock-in, luminescence, 24 h; Potency, µM (series often up to 57.2 µM), for the others: at the highest dose activity change, negative = inhibition, hits mostly inhibitors; 140,000 tested, 0.17% active;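 also: potency is read from the fitted curve at half-maximal effect; plate controls were DMSO cells for no effect and cell-free wells for full effect; nearly all actives have a fitted effect of over 45% in size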
* hit, by the source's call; i = inactive; ? = inconclusive; . = not tested or not shown; ! = not active in a repeat; [ ] = another dose, or the depositor's remark. Hits are enriched below; roughly 3% of the tested compounds scored in any of these assays. Unless noted, calls follow the shape of the dose curve; as a rule, active = well fitted curve in the direction sought with a large enough effect; inconclusive = small, poorly fitted or top-dose-only effect, or another doubt; inactive = no such curve, though single readings can be large; an effect the other way counts as inactive or inconclusive.

SMILES	SNCA viab count	IP6K1 inh	KDM5B inhibitor	SNCA expr inhib
CC(C)=CCCC1(C)/C=C/C(OC(=O)C=C(C)C)C(C)(O)/C=C/C(=O)/C(CO)=C\C1 (stereo unspecified)	13µM*	2	.	.
COc1ccccc1CNC(=O)C[C@@H]1c2nc(-c3cccnc3)sc2C[C@@H]2[C@](C)(CO)[C@H](O)CC[C@]21C	0%	-2	25µM*	-19%
Cc1ccc(C(=O)N2CCc3cn(C)c4cccc(c34)C2)cc1	9%	-3	?	57%
C[S+](=O)([O-])N1CCc2nc(C3CC3)nc(-c3ccc(Cl)cc3)c2C1	-16%	-7	.	-4%
Cc1ccc(-c2cc3c(=O)n(CCNC(=O)c4ccc(Cl)cc4)ccn3n2)c(C)c1	-4%	1	i	6%
CNC(=O)c1cc2cc(-c3c(C)noc3C)nc(-c3ccccc3OC)c2o1	-1%[87.6 µM]	-14	?	32%[87.6 µM]
C=CCNC(=O)c1cccn2nccc12	-1%[87.6 µM]	6	32µM*	?
O=C(c1cc(-c2ccc(Cl)cc2Cl)c2nncn2n1)N1CCOCC1	-9%[12.5 µM]	5	79µM*	-20%
CCc1noc(-c2cccn3c(CNC(=O)Cc4cccc(OC)c4)nnc23)n1	-10%	-1	?	14%
Cc1nn(-c2ccccc2)c2c1C(C1CC1)N(C1CN(C(=O)c3ccc(Cl)nc3)C1)C2=O (stereo unspecified)	.	12	.	.
Cc1cccc(NC(=O)c2oc3c(c2C)-c2[nH]ncc2CC3)c1C	1%	-12	?	242%
CCOCC(=O)N1CCc2nc3cc(-c4ccc(OC)cc4)[nH]n3c(=O)c2C1	9%	0	25µM*	?
COc1ccc(C(=O)NC2CCN(c3cc(-c4cccs4)[nH]n3)C2)cc1OC (stereo unspecified)	6%	6	11µM*	-5%
Cn1cc(-c2ccc(O)c(F)c2)c2nc(COc3ccc(Cl)cc3)cn2c1=O	-18%[87.6 µM]	-14	20µM*	-8%[87.6 µM]
COc1ccc(N2CCN(c3nc(C(=O)NCc4ccc(F)cc4F)cs3)CC2)cc1	-24%	-4	i	-7%
Cn1c2c(c3ccccc31)CN(C(=O)c1ccccc1)CC2	-3%	3	?	6%
CN1CCC(N2CCN([C@@H]3C[C@H]4C[C@@H](c5ccccc5)OC[C@@]4(C)C3)CC2)CC1	.	3	.	.
COc1ccc(C(=O)Nc2nc3c(s2)C[C@@H]2[C@](C)(CO)[C@H](O)CC[C@@]2(C)[C@@H]3CC(=O)N2CCOCC2)cc1	3%	16	?	64%
COCCCNC(=O)c1cc(-c2cccnc2)nc2c1cnn2C	?	19	.	-10%[87.6 µM]
COc1cccc(-c2ncc3c(n2)OCCN(c2ccccc2)C3=O)c1OC	3%[87.6 µM]	14	i	59%[87.6 µM]
Cc1ccc(NC(=O)N2CCc3c(c4ccccc4n3CC3CC3)C2)cc1	1%	5	22µM*	73%
COc1cccc(-c2nccc3c(=O)cc(N(C)C)oc23)c1	0%[87.6 µM]	-12	32µM*	-3%[87.6 µM]
O=C(NCc1ccccc1)c1ccc2nnc(-c3cccnc3)n2c1	-29%	20	.	25µM*
CS(=O)(=O)c1ccc(CN2C[C@H](O)C[C@H]2c2nc(-c3cnccn3)no2)cc1	13%[87.6 µM]	2	35µM*	-3%[87.6 µM]
CCc1noc(-c2cccn3c(CNC(=O)COc4ccccc4)nnc23)n1	-5%	-7	32µM*	?
SMILES	SNCA viab count	IP6K1 inh	KDM5B inhibitor	SNCA expr inhib
COCCN1Cc2nc(Nc3ccc(F)c(Cl)c3)ccc2OCC1=O	-5%[87.6 µM]	-13	i	-6%[87.6 µM]
Cn1ccc2c(C(=O)NCCc3cnc[nH]3)nc(-c3cnn(Cc4ccccc4)c3)cc21	-8%[87.6 µM]	-6	32µM*	-15%[87.6 µM]
Cc1nn(-c2ccccc2)c2c1C(C(C)C)N(C1CCN(C(=O)c3ccccc3F)C1)C2=O (stereo unspecified)	.	4	.	.
Cc1cccc(CN2CCNc3cnc(OCc4cccnc4)cc3C2)c1	-11%[87.6 µM]	2	18µM*	-24%[87.6 µM]
CN(C)S(=O)(=O)N1CCC(Oc2ccc(C(=O)N3C[C@H]4CC[C@H]3C4)cc2)CC1	.	.	i	.
c1ccc(CC2CCN(Cc3nnc4cc(-c5nc(-c6ccccc6)no5)ccn34)CC2)cc1	1%	40	i	74%
O=C(c1cccc2[nH]ccc12)N1CCC2(CC1)N(Cc1cccc(F)c1)C(=O)CS2=O (stereo unspecified)	-2%	-9	18µM*	1%
COc1cccc(-c2cn3cc(C(=O)N4CCOCC4)nc3s2)c1	?	-9	.	13µM*
Cc1cn2nc(-c3nc(C4CCCN(C(=O)c5ccccc5F)C4)no3)cc2c(=O)[nH]1 (stereo unspecified)	4%	12	28µM*	28%
O=C(NCc1cccnc1)c1ccc2nccn2c1	20%[87.6 µM]	5	112µM*!	-10%[87.6 µM]
COc1cccc(CN2CC[C@H]3C(=O)NCCCCCCN(Cc4ccncc4)[C@@H]3C2)n1	0%	11	20µM*	-14%
COc1nc2nc(CCc3ccccc3)n(C)c2cc1Nc1ccncn1	-4%[87.6 µM]	13	i	112%[87.6 µM]
CN(C)C[C@@H]1CN(Cc2ccncc2)C[C@H]1NC(=O)c1ccc(Cl)cc1	?	8	20µM*	7%
NC(=O)C1CCN(c2cc(-c3noc([C@@H]4CCCN4Cc4ccc(F)c(F)c4)n3)ccn2)CC1	-12%	16	25µM*	0%
Cc1ccnc(C(NC(=O)CCc2cc3n(n2)CCCNC3)C2CC2)c1 (stereo unspecified)	0%	4	28µM*	25%
COc1ccc(CC(=O)N2CCN(c3ccc4nnc(-c5ccccc5)n4n3)CC2)cc1	.	7	.	.
COc1cccc(CN2Cc3nc(N(C)c4ccccc4)ccc3OCC2=O)c1	-6%[87.6 µM]	-9	32µM*	-12%[87.6 µM]
c1ccc2c(CCNc3ccc(Nc4ccncc4)cc3)c[nH]c2c1	-12%	23	.	?
COC(=O)c1c(SCC(=O)Nc2ccccc2C(F)(F)F)[nH]c2ccc(Cl)cc2c1=O	10%	-1	i	-4%
CCOC(=O)C1CCCN(C(=O)c2ccc3nc(-c4ccncc4)oc3c2)C1 (stereo unspecified)	7%	3	.	-5%
O=C1CC2(CCN(S(=O)(=O)c3ccccc3)CC2)Oc2ccccc21	7%	19	28µM*	10%
COc1cccc(CNC(=O)[C@@H]2CCCN2c2nccc(Nc3ccccc3Cl)n2)c1	-13%[12.5 µM]	-4	.	-16%
Cc1nnc2ccc(N3CCCC(NC(=O)c4ccc(Cl)nc4)C3)nn12 (stereo unspecified)	.	-8	.	.
COc1cc(-c2cc(C)c3cccc(OC)c3n2)cc2c1OCCN(C(=O)CCN)C2	8%	-8	28µM*	7%
CN(C)C[C@@H]1CN(Cc2ccncc2)C[C@H]1NC(=O)c1ccoc1	1%	4	?	-4%
O=C(NCCc1ccc(F)cc1)c1ccc2nnc(-c3ccc(Cl)cc3)n2c1	-14%	-2	.	-5%
Cc1noc(-c2ccn3c(CNC(=O)c4ccc(C)c(C)c4)nnc3c2)n1	-9%	22	?	-20%
C#CCNC(=O)C1CCCN1C(=O)c1cccc(-c2cccc(OC)c2)c1 (stereo unspecified)	5%	3	.	9%
